# Laboratory results from PMC7862700, “An all-to-all approach to the identification of sequence-specific readers for epigenetic DNA modifications on cytosine”.
# Assays:
# Assay in all cases: DAPPL (digital affinity profiling via proximity ligation, sequencing); 10 mM Tris-HCl pH 7.5, 50 mM NaCl, 1 mM DTT, 4% glycerol, room temperature, 30 min; GST-TFs on glutathione beads, 16-mer random dsDNA library, 0.1% formaldehyde crosslink after washing; high values mean tight binding
# FLI1 = target: T1, FLI1 (Homo sapiens, UniProt Q01543 1-452); settings: protein: recombinant; tags: N-terminal GST; dsDNA, one strand shown
# T1 sequence: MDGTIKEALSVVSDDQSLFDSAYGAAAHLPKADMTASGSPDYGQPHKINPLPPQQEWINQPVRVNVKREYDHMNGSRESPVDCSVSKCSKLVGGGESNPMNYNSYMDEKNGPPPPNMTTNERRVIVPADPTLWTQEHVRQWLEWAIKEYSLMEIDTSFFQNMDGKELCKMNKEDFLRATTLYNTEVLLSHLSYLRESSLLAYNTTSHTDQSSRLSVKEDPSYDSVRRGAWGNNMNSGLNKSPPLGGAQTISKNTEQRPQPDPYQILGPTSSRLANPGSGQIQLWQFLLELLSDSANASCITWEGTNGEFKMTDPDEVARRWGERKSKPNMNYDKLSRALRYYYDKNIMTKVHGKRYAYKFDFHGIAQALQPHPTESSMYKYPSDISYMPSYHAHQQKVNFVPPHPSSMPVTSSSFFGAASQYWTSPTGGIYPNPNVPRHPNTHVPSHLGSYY
# In short: (§1)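 Pools were built from human transcription factors expressed in yeast as GST fusions, captured on glutathione beads and DNA-barcoded, along with a tag-only sample. Incubation with 200 nmole of a 16-mer random double-stranded DNA library lasted 30 min at room temperature in Tris/NaCl/DTT/glycerol buffer, and was followed by washing, 0.1% formaldehyde crosslinking, proximity ligation, PCR amplification and Illumina NextSeq500 sequencing. Binding signal is the quotient of each hexamer's read frequency for a factor and its frequency for the tag-only sample.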
# ELK1 = target: T2, ELK1 (Homo sapiens, UniProt P19419 1-428); settings: protein: recombinant; tags: N-terminal GST; dsDNA, one strand shown
# T2 sequence: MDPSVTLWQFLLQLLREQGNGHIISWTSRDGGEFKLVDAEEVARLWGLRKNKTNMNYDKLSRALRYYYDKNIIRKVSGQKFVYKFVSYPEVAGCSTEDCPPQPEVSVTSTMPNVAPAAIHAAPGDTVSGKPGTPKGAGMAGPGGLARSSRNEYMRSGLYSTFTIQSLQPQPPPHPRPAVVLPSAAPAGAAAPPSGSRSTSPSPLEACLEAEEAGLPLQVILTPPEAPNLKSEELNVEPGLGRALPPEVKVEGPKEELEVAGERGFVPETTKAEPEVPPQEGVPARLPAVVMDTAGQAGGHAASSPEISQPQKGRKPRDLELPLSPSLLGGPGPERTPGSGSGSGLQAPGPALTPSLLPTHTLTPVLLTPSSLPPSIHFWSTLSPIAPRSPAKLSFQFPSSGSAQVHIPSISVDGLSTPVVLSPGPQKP
# In short: as §1
# GABPA = target: T3, GABPA (Homo sapiens, UniProt Q06546 1-454); settings: protein: recombinant; tags: N-terminal GST; dsDNA, one strand shown
# T3 sequence: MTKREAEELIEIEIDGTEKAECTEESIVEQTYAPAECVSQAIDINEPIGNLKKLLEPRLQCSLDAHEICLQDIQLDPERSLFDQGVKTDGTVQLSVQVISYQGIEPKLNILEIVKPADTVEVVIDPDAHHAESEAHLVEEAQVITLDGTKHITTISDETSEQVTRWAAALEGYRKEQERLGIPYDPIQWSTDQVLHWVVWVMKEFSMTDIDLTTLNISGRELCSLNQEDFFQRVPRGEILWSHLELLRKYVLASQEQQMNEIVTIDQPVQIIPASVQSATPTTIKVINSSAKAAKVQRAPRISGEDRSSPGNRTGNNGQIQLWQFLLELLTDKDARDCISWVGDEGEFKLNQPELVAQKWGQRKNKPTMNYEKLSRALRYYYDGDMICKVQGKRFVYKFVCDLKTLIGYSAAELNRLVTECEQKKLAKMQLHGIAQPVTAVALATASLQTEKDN
# In short: as §1
# ERG = target: T4, ERG (Homo sapiens, UniProt P11308 1-479); settings: protein: recombinant; tags: N-terminal GST; dsDNA, one strand shown
# T4 sequence: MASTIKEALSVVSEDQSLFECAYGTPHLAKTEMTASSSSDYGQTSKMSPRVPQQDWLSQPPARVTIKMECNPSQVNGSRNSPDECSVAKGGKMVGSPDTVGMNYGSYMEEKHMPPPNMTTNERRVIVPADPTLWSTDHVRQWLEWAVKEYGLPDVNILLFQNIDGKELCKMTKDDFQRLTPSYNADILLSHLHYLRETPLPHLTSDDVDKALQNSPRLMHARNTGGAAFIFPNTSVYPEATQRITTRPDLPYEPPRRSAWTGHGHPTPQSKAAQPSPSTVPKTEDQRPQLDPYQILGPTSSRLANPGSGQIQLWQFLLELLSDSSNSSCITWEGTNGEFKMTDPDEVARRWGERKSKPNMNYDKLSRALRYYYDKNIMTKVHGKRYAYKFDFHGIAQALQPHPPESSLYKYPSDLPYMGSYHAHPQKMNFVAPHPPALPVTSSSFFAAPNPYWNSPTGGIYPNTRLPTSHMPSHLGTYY
# In short: as §1
# ELF1 = ELF1 (Homo sapiens, UniProt P32519 1-619); settings: protein: recombinant; tags: N-terminal GST; dsDNA, one strand shown
# In short: as §1
# EHF = target: T5, EHF (Homo sapiens, UniProt Q9NZC4 1-300); settings: protein: recombinant; tags: N-terminal GST; dsDNA, one strand shown
# T5 sequence: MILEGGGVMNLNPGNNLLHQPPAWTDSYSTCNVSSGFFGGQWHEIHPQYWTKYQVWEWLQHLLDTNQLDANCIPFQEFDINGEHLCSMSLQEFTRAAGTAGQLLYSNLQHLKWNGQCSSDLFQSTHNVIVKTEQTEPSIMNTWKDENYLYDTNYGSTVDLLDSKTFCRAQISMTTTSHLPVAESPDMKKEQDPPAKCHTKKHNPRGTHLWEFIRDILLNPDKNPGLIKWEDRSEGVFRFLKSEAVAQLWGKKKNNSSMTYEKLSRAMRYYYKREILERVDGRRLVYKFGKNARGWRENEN
# In short: as §1
# SPI1 = SPI1 (Homo sapiens, UniProt P17947 1-270); settings: protein: recombinant; tags: N-terminal GST; dsDNA, one strand shown
# In short: as §1
# SPIB = SPIB (Homo sapiens, UniProt Q01892 1-262); settings: protein: recombinant; tags: N-terminal GST; dsDNA, one strand shown
# In short: as §1
# ELK3 = target: T6, ELK3 (Homo sapiens, UniProt P41970 1-407); settings: protein: recombinant; tags: N-terminal GST; dsDNA, one strand shown
# T6 sequence: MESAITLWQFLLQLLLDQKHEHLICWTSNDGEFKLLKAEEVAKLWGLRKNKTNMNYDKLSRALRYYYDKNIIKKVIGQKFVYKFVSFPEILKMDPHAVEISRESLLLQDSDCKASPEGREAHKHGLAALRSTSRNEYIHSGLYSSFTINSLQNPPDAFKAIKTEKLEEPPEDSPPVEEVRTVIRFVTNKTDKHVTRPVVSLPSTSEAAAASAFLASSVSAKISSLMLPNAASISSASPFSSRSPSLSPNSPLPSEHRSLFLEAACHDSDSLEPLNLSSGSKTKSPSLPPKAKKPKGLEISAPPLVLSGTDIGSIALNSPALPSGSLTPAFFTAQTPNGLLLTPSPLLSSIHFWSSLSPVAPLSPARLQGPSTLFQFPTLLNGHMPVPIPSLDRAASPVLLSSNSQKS
# In short: as §1
# FEV = target: T7, FEV (Homo sapiens, UniProt Q99581 1-238); settings: protein: recombinant; tags: N-terminal GST; dsDNA, one strand shown
# T7 sequence: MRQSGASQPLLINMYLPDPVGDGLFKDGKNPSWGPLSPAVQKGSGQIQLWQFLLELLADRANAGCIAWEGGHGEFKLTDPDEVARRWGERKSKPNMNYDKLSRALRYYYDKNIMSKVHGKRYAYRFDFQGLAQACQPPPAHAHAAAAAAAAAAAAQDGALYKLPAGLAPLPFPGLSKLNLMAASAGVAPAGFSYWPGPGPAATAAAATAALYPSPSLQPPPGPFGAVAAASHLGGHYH
# In short: as §1
# ETV5 = ETV5 (Homo sapiens, UniProt P41161 1-510); settings: protein: recombinant; tags: N-terminal GST; dsDNA, one strand shown
# In short: as §1
# HSF1 = HSF1 (Homo sapiens, UniProt Q00613 1-529); settings: protein: recombinant; tags: N-terminal GST; chain copies: 3; dsDNA, one strand shown
# In short: as §1
# SPIC = target: T8, SPIC (Homo sapiens, UniProt Q8N5J4 1-248); settings: protein: recombinant; tags: N-terminal GST; dsDNA, one strand shown
# T8 sequence: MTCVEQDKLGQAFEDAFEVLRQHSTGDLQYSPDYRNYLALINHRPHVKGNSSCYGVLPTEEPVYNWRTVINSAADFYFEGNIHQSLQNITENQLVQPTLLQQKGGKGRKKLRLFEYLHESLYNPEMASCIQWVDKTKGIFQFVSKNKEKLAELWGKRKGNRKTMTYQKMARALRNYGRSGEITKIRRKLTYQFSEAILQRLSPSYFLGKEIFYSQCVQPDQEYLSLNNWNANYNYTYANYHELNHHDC
# In short: as §1
# ELF4 = ELF4 (Homo sapiens, UniProt Q99607 1-663); settings: protein: recombinant; tags: N-terminal GST; dsDNA, one strand shown
# In short: as §1
# ELK4 = target: T9, ELK4 (Homo sapiens, UniProt P28324-2 1-405); settings: protein: recombinant; tags: N-terminal GST; dsDNA, one strand shown
# T9 sequence: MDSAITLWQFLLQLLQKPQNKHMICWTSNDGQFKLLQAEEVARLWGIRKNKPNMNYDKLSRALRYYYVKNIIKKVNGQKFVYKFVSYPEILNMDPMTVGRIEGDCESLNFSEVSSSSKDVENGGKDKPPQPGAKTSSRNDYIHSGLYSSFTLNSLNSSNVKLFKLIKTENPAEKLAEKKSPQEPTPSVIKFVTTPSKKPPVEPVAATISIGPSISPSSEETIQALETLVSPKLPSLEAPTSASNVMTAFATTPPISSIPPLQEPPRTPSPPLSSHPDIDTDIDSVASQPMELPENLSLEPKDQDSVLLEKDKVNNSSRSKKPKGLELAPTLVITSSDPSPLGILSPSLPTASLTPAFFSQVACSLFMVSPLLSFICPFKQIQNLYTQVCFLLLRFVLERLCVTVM
# In short: as §1
# ETV2 = target: T10, ETV2 (Homo sapiens, UniProt O00321 1-342); settings: protein: recombinant; tags: N-terminal GST; dsDNA, one strand shown
# T10 sequence: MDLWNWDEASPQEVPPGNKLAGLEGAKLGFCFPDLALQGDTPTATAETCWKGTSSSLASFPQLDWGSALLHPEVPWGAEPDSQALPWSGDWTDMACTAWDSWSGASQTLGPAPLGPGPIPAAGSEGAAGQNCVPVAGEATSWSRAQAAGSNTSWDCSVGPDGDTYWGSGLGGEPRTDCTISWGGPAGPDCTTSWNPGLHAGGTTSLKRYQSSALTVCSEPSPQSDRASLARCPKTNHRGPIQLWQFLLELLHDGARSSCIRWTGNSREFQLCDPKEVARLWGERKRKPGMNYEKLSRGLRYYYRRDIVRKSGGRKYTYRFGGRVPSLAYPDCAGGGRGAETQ
# In short: as §1
# ELF3 = target: T11, ELF3 (Homo sapiens, UniProt P78545 1-371); settings: protein: recombinant; tags: N-terminal GST; dsDNA, one strand shown
# T11 sequence: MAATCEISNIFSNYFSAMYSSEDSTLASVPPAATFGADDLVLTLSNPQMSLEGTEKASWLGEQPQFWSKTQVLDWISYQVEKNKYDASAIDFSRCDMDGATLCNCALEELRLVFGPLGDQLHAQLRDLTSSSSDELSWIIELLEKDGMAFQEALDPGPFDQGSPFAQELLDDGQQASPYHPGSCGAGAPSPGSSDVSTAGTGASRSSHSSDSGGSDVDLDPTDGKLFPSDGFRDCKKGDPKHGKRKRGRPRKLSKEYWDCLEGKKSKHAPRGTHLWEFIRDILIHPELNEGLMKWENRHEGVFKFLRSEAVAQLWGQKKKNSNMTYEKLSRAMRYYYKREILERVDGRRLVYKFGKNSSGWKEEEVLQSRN
# In short: as §1
# CRX = CRX (Homo sapiens, UniProt O43186 1-299); settings: protein: recombinant; tags: N-terminal GST; dsDNA, one strand shown
# In short: as §1
# ETV1 = ETV1 (Homo sapiens, UniProt P50549 1-477); settings: protein: recombinant; tags: N-terminal GST; dsDNA, one strand shown
# In short: as §1
# ETV5, sequence (P41161 whole entry): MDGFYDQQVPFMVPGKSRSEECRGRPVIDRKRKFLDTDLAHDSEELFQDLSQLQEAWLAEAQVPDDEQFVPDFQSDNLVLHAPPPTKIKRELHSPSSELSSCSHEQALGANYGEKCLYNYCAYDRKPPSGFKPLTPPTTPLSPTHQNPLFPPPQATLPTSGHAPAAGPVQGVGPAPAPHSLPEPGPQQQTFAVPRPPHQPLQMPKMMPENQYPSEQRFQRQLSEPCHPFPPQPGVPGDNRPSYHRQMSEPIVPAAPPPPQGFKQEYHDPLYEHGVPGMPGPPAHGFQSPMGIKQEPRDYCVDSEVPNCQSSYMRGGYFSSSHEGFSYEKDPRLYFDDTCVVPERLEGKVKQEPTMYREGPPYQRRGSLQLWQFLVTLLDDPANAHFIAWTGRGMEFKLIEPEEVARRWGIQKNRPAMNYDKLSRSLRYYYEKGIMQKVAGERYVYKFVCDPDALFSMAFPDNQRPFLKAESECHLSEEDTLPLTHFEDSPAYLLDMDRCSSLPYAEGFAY
# SPIB, sequence (Q01892 whole entry): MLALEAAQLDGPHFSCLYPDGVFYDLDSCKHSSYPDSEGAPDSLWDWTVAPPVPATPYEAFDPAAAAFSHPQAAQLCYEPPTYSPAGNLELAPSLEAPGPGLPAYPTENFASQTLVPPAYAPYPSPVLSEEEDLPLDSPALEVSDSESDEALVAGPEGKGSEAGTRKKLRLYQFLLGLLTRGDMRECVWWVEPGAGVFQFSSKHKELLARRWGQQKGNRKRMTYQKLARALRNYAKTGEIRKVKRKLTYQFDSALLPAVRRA
# CRX, sequence (O43186 whole entry): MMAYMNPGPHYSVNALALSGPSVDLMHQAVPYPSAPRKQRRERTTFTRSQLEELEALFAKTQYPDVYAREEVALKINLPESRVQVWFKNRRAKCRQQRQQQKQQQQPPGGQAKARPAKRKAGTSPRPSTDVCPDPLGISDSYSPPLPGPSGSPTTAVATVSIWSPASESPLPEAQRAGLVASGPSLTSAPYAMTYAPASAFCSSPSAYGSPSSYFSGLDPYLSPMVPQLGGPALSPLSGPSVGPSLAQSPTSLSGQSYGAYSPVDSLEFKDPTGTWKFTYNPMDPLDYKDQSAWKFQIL
# ELF4, sequence (Q99607 whole entry): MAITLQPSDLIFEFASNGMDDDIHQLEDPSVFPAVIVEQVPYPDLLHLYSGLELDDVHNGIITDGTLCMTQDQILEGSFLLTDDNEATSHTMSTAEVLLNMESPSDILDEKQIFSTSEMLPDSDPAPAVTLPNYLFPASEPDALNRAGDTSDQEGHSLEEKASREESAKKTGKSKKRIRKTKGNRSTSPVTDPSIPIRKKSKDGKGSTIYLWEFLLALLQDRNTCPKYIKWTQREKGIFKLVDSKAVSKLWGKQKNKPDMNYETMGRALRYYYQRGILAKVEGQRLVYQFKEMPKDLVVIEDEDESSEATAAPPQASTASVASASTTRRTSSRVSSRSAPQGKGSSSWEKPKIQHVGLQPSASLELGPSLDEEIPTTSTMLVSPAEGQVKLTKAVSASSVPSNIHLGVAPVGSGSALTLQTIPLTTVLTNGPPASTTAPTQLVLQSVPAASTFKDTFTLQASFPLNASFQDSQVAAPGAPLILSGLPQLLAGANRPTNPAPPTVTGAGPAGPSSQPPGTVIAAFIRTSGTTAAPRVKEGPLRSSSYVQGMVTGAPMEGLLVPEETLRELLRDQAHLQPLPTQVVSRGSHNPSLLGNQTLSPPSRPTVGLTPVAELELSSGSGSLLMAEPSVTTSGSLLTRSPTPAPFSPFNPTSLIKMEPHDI
# ELF1, sequence (P32519 whole entry): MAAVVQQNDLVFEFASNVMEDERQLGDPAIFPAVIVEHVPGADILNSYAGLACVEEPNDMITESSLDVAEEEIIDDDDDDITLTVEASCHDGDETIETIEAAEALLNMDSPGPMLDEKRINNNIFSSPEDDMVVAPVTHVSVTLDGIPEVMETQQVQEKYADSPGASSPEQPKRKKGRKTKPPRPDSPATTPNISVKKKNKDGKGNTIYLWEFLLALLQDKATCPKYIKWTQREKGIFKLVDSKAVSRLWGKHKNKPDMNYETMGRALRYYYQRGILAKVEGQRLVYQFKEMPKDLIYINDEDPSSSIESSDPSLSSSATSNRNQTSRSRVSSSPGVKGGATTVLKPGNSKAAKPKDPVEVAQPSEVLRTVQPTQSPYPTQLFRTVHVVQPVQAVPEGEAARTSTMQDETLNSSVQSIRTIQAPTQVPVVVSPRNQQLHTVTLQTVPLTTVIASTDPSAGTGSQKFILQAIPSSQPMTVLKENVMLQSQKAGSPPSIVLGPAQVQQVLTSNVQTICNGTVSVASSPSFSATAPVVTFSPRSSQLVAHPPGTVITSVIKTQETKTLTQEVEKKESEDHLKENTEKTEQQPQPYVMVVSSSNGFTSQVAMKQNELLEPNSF
# ETV1, sequence (P50549 whole entry): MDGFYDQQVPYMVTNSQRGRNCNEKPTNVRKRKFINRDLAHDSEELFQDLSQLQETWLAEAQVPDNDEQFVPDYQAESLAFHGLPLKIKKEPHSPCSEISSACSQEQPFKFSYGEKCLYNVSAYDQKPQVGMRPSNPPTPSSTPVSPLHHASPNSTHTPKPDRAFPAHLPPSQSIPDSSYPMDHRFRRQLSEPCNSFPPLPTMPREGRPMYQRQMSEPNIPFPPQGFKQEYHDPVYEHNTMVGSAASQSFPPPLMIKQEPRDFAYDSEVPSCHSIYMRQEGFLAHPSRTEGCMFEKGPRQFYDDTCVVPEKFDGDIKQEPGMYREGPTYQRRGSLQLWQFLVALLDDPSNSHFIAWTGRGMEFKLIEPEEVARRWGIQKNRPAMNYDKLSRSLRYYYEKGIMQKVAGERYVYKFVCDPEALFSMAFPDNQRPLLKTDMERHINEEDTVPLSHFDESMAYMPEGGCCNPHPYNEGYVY
# HSF1, sequence (Q00613 whole entry): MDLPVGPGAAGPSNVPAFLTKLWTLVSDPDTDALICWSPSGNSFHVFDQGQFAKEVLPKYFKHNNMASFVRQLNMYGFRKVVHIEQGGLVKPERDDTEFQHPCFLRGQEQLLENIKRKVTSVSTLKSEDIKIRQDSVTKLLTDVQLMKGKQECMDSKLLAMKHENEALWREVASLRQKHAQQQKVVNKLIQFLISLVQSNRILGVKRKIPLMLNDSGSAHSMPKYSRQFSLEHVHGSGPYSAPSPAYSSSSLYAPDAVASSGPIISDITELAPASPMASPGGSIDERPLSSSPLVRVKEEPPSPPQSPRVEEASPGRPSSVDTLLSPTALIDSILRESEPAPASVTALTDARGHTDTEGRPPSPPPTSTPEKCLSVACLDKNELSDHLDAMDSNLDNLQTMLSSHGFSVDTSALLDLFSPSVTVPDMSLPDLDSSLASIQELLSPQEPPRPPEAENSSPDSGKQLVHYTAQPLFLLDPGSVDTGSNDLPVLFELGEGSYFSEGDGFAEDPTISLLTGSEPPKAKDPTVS
sequence,measurement,setting,value
TGGAAT,binding signal,FLI1,"1.36 fold enrichment (6-mer frequency, TF over GST control)"
same,binding signal,ELK1,"1.21 fold enrichment (6-mer frequency, TF over GST control)"
same,binding signal,GABPA,"1.3 fold enrichment (6-mer frequency, TF over GST control)"
same,binding signal,ERG,"1.25 fold enrichment (6-mer frequency, TF over GST control)"
same,binding signal,ELF1,"1.22 fold enrichment (6-mer frequency, TF over GST control)"
same,binding signal,EHF,"1.19 fold enrichment (6-mer frequency, TF over GST control)"
same,binding signal,SPI1,"1.25 fold enrichment (6-mer frequency, TF over GST control)"
same,binding signal,SPIB,"1.21 fold enrichment (6-mer frequency, TF over GST control)"
same,binding signal,ELK3,"1.25 fold enrichment (6-mer frequency, TF over GST control)"
same,binding signal,FEV,"1.21 fold enrichment (6-mer frequency, TF over GST control)"
same,binding signal,ETV5,"1.22 fold enrichment (6-mer frequency, TF over GST control)"
same,binding signal,HSF1,"2.63 fold enrichment (6-mer frequency, TF over GST control)"
same,binding signal,SPIC,"1.22 fold enrichment (6-mer frequency, TF over GST control)"
same,binding signal,ELF4,"1.14 fold enrichment (6-mer frequency, TF over GST control)"
same,binding signal,ELK4,"1.21 fold enrichment (6-mer frequency, TF over GST control)"
same,binding signal,ETV2,"1.47 fold enrichment (6-mer frequency, TF over GST control)"
same,binding signal,ELF3,"1.21 fold enrichment (6-mer frequency, TF over GST control)"
same,binding signal,CRX,"1.77 fold enrichment (6-mer frequency, TF over GST control)"
same,binding signal,ETV1,"1.24 fold enrichment (6-mer frequency, TF over GST control)"
